Reference: PubChem BioAssay
Calls of active or inactive are those of the source.

Assays:
[1] = tested on: Plasmodium falciparum Sir2 (PF13_0152, Sir2A); experiment: pfSir2 binders on small-molecule microarrays, primary screen, biochemical, small-molecule microarray, 635 nm fluorescence (AID 1098); details: small-molecule microarray binding, fluorescence 635 nm; higher = more signal;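 further: score merges spot fluorescence intensity with its signal-to-noise ratio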
[2] = small-molecule microarray binders of probe aDKK1, primary screen, biochemical, biotinylated probe, 635/667 nm fluorescence (AID 1099); details: higher = more signal;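 further: score merges 667nm spot fluorescence with signal to noise across triplicate slides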
[3] = small-molecule microarray binders of probe aCHRDL2, primary screen, biochemical, biotinylated probe, 635/667 nm fluorescence (AID 1100); details: higher = more signal
[4] = splicing luciferase reporter signal modulators, primary screen, spliceosome inhibition project, cell-based, HEK293, splice +/- reporter (AID 1101); details: luminescence, 24 h, higher = more signal, called active from +8 up or from −8 down;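 further: HEK293 cells carrying a splicing-competent luciferase reporter gene; test concentration not given here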
[5] = target: Fibroblast growth factor 10 (Homo sapiens) (UniProt O15520); experiment: FGF10 binders on small-molecule microarrays, primary screen, biochemical, small-molecule microarray, 635 nm fluorescence (AID 1102); details: FGF10 binding, fluorescence 635 nm, higher = more signal
[6] = tested on: glycogen synthase kinase-3 (GSK3A per assay name; protocol says GSK3B); experiment: GSK3 binders on small-molecule microarrays, primary screen, biochemical, small-molecule microarray, 635 nm fluorescence, GSK3A (AID 1103); details: small-molecule microarray binding, fluorescence 635 nm; higher = more signal; further: the record names both GSK3A and GSK3B
[7] = target: Epidermal growth factor receptor (Homo sapiens) (UniProt P00533); experiment: EGFR binders on small-molecule microarrays, primary screen, biochemical, small-molecule microarray, 635 nm fluorescence (AID 1104); details: EGFR binding, higher = more signal;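 further: score merges 667 nm emission intensity with spot signal to noise over triplicate slides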
[8] = target: Follistatin-related protein 3 (Homo sapiens) (UniProt O95633); experiment: FSTL3 binders on small-molecule microarrays, primary screen, biochemical, small-molecule microarray, 635 nm fluorescence (AID 1105); details: FSTL3 binding, higher = more signal;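 further: score merges emission near 667 nm and signal to noise per printed spot across three slides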
[9] = target: Dickkopf-related protein 1 (Homo sapiens) (UniProt O94907); experiment: DKK1 binders on small-molecule microarrays, primary screen, biochemical, small-molecule microarray, 635 nm fluorescence scan (AID 1106); details: DKK1 binding, higher = more signal;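 further: score merges emission near 667 nm with signal to noise over three replicate slides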
[10] = tested on: Inhibin beta A chain (activin A); experiment: INHBA (activin A) binders on microarrays, primary screen, biochemical, small-molecule microarray, 635 nm fluorescence scan (AID 1107); details: small-molecule microarray binding, higher = more signal;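 further: mouse activin A protein probed at 4.33 µg/mL on printed slides; score merges bound-protein fluorescence near 667 nm with spot signal-to-noise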
[11] = tested on: Human papillomavirus type 1a protein E7 (residues 44-93); experiment: HPV1a E7 fragment binders on microarrays, primary screen, biochemical, small-molecule microarray, residues 44-93, 635 nm fluorescence (AID 1108); details: small-molecule microarray binding, fluorescence 635 nm; higher = more signal;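 further: E7 fragment applied at 1 µg/mL in TBST for 1 h at 4 C; score combines spot fluorescence with its signal to noise ratio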
[12] = modulators of HCV replicon luciferase signal, primary screen, HCV replication inhibitor project, Huh7 cells, luciferase reporter (AID 1109); details: 48 h, higher = more signal;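 further: huh7 hepatoma cells harbouring a luciferase neomycin HCV replicon reporter; luciferase luminescence as measure of HCV replicon replication; test concentration not given here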
[13] = target: Left-right determination factor 2 (Homo sapiens) (UniProt O00292); experiment: LEFTY2 binders on small-molecule microarrays, primary screen, biochemical, small-molecule microarray, 635 nm fluorescence scan (AID 1110); details: LEFTY2 binding, higher = more signal
[14] = target: Calmodulin-1 (Homo sapiens) (UniProt P0DP23); experiment: CALM1 binders on microarrays, EGTA buffer, profiling panel, biochemical, small-molecule microarray, Cy5-labelled CALM1 (AID 1111); details: Cy5-CALM1 binding fluorescence, higher = more signal;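 further: labelled calmodulin applied in Tris saline Tween buffer holding calcium plus EGTA and DTT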
[15] = target: Calmodulin-1 (Homo sapiens) (UniProt P0DP23); experiment: calcium-bound CALM1 binders on microarrays, profiling panel, artefact control for SMM control-protein annotation, biochemical, small-molecule microarray, Cy5-labelled CALM1, plus calcium (AID 1112); details: Cy5-CALM1 binding fluorescence, higher = more signal;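 further: score merges spot fluorescence with signal to noise from triplicate slides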
[16] = small-molecule microarray binders of probe aWnt5a, primary screen, biochemical, biotinylated probe, 635/667 nm fluorescence (AID 1113); details: higher = more signal;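 further: score merges 667 nm fluorescence intensity with signal-to-noise per printed feature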
[17] = small-molecule microarray binders of probe aShh, primary screen, biochemical, biotinylated probe, 635/667 nm fluorescence (AID 1114); details: higher = more signal;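 further: probe is biotin-labelled aShh protein from a stem cell growth factor screen; measures binding of labelled protein to compounds printed on the slide; score merges feature fluorescence at 667 nm with signal-to-noise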
[18] = small-molecule microarray binders of probe aNog, primary screen, biochemical, biotinylated probe, 635/667 nm fluorescence (AID 1115); details: higher = more signal;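 further: probe is biotinylated aNog protein used at 0.15 µg/mL for 1 h at 4 C; z-score combines 667 nm fluorescence of each spot with its signal to noise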
[19] = target: Torsin-1A-interacting protein 1 (Homo sapiens) (UniProt Q5JTV8); experiment: LAP1 binders from COS7 cell lysate, primary screen, small-molecule microarray, 635/667 nm fluorescence (AID 1116); details: COS7-hLAP1 lysate binding, 635 nm fluorescence, higher = more signal
[20] = target: Alpha-bungarotoxin (Bungarus multicinctus) (UniProt P60615); experiment: alpha-bungarotoxin binders on microarray, profiling panel, artefact control for SMM control protein annotation, biochemical, small-molecule microarray, Alexa647 label, 635/667 nm fluorescence (AID 1117); details: alpha-BTX-A647 binding fluorescence, higher = more signal
Alpha-bungarotoxin (Bungarus multicinctus), sequence (P60615 whole entry, looked up): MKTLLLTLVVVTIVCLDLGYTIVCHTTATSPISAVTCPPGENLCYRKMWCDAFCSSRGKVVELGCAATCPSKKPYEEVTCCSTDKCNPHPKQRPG

Epidermal growth factor receptor (Homo sapiens), sequence (P00533 whole entry, looked up): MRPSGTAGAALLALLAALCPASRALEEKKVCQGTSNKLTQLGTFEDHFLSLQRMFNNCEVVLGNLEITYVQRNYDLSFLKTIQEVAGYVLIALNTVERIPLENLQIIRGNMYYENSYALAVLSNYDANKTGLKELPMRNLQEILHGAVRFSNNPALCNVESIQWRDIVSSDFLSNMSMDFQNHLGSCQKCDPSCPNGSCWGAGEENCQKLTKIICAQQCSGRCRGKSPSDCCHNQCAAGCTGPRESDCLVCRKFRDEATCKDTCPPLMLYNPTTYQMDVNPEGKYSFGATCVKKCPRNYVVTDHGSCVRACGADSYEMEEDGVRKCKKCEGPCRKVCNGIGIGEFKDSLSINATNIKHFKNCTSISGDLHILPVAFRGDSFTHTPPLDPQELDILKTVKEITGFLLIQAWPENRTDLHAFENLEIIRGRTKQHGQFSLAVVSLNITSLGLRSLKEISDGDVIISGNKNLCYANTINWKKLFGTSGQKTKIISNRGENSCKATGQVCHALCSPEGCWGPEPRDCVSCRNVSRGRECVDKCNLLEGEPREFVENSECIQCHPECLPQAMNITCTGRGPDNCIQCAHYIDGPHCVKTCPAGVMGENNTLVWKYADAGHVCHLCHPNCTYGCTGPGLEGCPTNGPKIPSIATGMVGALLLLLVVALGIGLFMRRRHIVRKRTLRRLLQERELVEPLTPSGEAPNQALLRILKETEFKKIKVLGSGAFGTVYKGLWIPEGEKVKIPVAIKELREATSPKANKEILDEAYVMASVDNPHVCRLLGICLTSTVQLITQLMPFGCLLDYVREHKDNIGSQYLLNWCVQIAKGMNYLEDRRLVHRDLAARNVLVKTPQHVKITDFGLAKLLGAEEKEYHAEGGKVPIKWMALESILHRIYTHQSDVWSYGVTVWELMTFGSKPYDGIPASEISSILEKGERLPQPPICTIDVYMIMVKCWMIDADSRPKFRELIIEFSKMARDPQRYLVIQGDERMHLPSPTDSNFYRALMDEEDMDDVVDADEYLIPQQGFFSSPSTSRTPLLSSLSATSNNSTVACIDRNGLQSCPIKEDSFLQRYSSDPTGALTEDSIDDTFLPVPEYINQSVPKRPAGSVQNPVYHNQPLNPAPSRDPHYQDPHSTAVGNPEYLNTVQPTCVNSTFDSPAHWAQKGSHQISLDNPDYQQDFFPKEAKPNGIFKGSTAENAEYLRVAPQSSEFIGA
Follistatin-related protein 3 (Homo sapiens), sequence (O95633 whole entry, looked up): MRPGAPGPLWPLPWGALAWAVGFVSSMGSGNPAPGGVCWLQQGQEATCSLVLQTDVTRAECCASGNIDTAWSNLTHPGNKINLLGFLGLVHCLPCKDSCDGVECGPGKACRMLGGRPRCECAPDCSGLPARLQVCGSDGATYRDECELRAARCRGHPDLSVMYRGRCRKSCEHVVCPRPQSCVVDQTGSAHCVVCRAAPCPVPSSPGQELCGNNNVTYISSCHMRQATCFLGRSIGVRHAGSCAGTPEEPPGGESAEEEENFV
Torsin-1A-interacting protein 1 (Homo sapiens), sequence (Q5JTV8 whole entry, looked up): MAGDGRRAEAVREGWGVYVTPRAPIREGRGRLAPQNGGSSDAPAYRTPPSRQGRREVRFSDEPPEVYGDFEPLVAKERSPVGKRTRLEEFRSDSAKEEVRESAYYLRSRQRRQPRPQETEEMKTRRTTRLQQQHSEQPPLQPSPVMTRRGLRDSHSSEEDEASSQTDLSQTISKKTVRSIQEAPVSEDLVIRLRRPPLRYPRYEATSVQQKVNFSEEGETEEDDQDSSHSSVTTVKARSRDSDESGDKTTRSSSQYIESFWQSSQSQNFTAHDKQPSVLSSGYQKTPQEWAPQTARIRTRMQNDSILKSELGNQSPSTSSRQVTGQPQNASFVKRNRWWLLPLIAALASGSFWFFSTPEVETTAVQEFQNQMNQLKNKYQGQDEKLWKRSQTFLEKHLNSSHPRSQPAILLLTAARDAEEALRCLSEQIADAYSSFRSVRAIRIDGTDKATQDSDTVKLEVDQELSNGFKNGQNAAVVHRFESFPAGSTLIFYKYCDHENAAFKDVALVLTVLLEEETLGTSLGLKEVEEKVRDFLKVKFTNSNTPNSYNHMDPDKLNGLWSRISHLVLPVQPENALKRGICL
Dickkopf-related protein 1 (Homo sapiens), sequence (O94907 whole entry, looked up): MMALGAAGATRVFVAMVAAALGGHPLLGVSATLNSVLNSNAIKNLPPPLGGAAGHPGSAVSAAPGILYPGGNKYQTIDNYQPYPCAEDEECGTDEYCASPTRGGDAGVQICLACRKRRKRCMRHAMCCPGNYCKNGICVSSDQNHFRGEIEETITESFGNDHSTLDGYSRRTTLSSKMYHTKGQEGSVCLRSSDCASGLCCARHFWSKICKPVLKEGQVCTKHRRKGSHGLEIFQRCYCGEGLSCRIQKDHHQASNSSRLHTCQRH
Left-right determination factor 2 (Homo sapiens), sequence (O00292 whole entry, looked up): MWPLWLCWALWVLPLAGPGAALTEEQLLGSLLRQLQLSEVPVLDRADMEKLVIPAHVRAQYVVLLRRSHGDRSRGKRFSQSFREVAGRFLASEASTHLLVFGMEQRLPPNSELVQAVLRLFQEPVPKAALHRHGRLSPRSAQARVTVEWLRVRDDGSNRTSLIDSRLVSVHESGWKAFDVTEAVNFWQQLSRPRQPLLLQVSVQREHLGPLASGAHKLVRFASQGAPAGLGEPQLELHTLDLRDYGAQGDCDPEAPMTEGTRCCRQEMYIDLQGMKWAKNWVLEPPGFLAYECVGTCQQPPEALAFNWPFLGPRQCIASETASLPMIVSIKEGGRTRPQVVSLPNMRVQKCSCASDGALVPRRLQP
Fibroblast growth factor 10 (Homo sapiens), sequence (O15520 whole entry, looked up): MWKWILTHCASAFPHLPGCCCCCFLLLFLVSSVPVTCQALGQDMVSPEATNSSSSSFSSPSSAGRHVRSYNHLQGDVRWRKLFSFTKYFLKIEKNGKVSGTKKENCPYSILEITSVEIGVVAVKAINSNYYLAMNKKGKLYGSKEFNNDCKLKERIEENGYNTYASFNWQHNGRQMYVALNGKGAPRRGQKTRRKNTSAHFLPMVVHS

| SMILES | composite z-score [1] | composite z-score [2] | composite z-score [3] | z-score [4] | composite z-score [5] | composite z-score [6] | composite z-score [7] | composite z-score [8] | composite z-score [9] | composite z-score [10] | composite z-score [11] | z-score [12] | composite z-score [13] | composite z-score [14] | composite z-score [15] | composite z-score [16] | composite z-score [17] | composite z-score [18] | composite z-score [19] | composite z-score [20] |
| --- | --- | --- | --- | --- | --- | --- | --- | --- | --- | --- | --- | --- | --- | --- | --- | --- | --- | --- | --- | --- |
| CC1(C)OCC(C(O)C2=CCCCC2=O)CO1 (stereo not given) | 1.04 | -0.137 | -0.704 | 0.733 (inactive) | 0.694 | 0.999 | 0.625 | 0.859 | 0.717 | 1.6 | 0.198 | -0.751 | 1.07 | 0.465 | -0.927 | 0.0244 | -0.276 | -0.158 | 0.5 | 1.16 |
| CC(C)NC(=O)[C@@H]1c2ccccc2C(=O)N(CC23CC4CC(CC(C4)C2)C3)[C@H]1c1ccc(CO)cc1 | 1.45 | 0.171 | 0.46 | -1.21 (inactive) | 0.596 | 1.23 | 0.582 | 1.28 | 0.651 | 0.43 | 1.36 | -1.67 | 0.606 | 0.324 | -0.291 | -0.0835 | 0.439 | -0.338 | 0.774 | 0.812 |
| Cc1cc(C)c(-c2cc([C@H](C)ON=C3[C@H]4CCn5c(=O)n(-c6ccccc6)c(=O)n5[C@H]4[C@H](O)[C@@H]4O[C@H]34)on2)c(C)c1 | 0.167 | -0.255 | -0.48 | 2.01 (inactive) | 0.501 | 0.253 | 0.377 | 0.801 | 0.88 | -0.0289 | 0.548 | -4.92 | 0.59 | 0.0681 | -0.386 | 0.0559 | 0.184 | -0.0554 | 0.441 | 0.322 |
| C[C@H]1Cc2c(-c3ccccc3)nc3c(c2CO1)CN(CCOc1ccccc1)CC3 | 1.21 | -0.357 | -0.815 | -0.512 (inactive) | 1.19 | 1.28 | 0.65 | 1.29 | 0.94 | 0.127 | 1.33 | -0.56 | 0.945 | 0.491 | -0.416 | -0.0203 | 0.147 | -0.0172 | 0.0704 | 0.269 |
| O=C(NN=C1C[C@@H](O)[C@@H](O)[C@@H]2[C@@H]3C(=O)N(c4cccc(Oc5ccccc5)c4)C(=O)[C@@H]3CC[C@@H]12)OCc1ccccc1 | 0.0165 | 0.182 | 0.548 | 0.538 (inactive) | 0.353 | -0.54 | 0.152 | -0.112 | 0.155 | 0.229 | 0.69 | -0.983 | 0.127 | 0.131 | 0.0109 | -0.145 | -0.206 | 0.0658 | 0.184 | 0.837 |
| O=C1O[C@@H](c2ccccc2)[C@@H](c2ccccc2)N2[C@@H](c3ccc(OCCO)cc3)[C@]3(C(=O)Nc4ccc(C#CCCO)cc43)[C@@H](C(=O)N3CCCCCCC3)[C@H]12 | 1.85 | 2.25 | 1.13 | -0.277 (inactive) | 1.22 | 1.32 | 0.744 | 1.55 | 1.78 | 1.71 | -0.516 | -0.777 | 1.07 | 2.62 | 1.06 | 0.935 | 2.18 | 2.81 | 4.07 | 2.78 |
| C[C@@H](c1ccccc1)N1C(=O)[C@H]2[C@H]3[C@H](O)[C@H](O)CC(=NNC(=O)OCc4ccccc4)[C@H]3CC[C@H]2C1=O | -0.0979 | 0.24 | 0.794 | 0.373 (inactive) | 0.0359 | -0.354 | 0.191 | -0.461 | -0.415 | 0.0683 | -0.269 | -2.23 | 0.495 | 0.12 | -0.726 | -0.0735 | 0.0815 | -0.0567 | 0.464 | 0.284 |
| COC(=O)[C@@H]1N=C(c2ccc(OCCCO)cc2)O[C@@H]1c1ccccc1N=[N+]=[N-] | 1.47 | 1.14 | 1.37 | -1.99 (inactive) | 0.046 | 0.981 | -0.356 | -0.0503 | -0.68 | 1.08 | 0.515 | -1.66 | -0.187 | 1.54 | 1.04 | -0.0445 | 0.214 | 0.619 | 1.27 | 1.42 |
| CO[C@@H]1COC(=O)[C@H](C)NC(=O)[C@@H](C)COC(=O)CCC[C@H]1C | 0.957 | -0.122 | -0.554 | 0.494 (inactive) | 0.721 | 0.115 | 0.429 | 1.11 | 0.705 | -0.0431 | 0.379 | -1.33 | 0.753 | -0.485 | -0.704 | -0.101 | -0.138 | -0.169 | 0.268 | -0.0916 |
| CC(C)CON=C1C[C@@H](O)[C@@H](O)[C@@H]2[C@@H]3C(=O)N([C@@H](C)c4ccccc4)C(=O)[C@@H]3CC[C@H]12 | 0.43 | -0.325 | -0.565 | 0.115 (inactive) | 1.07 | 0.778 | 0.39 | 1.24 | 0.76 | -0.204 | 1.36 | 0.775 | 0.756 | 0.336 | -0.351 | -0.124 | -0.0011 | -0.0308 | 0.619 | 0.922 |
| CCN1C(=O)[C@H]2[C@H]3[C@H](O)C=CC(=O)[C@@H]3CC[C@H]2C1=O | 0.163 | -0.094 | -0.484 | 0.403 (inactive) | 0.402 | 0.743 | 0.378 | 0.548 | 0.444 | -0.114 | 0.907 | 0.305 | 0.503 | 0.0903 | -0.528 | -0.126 | -0.13 | 0.0658 | 0.694 | 0.45 |
| C=C(/C(=C/C[C@H](OC(=O)c1ccncc1)c1ccc(OCCO)cc1)c1cnc2ccccc2c1)C(C)C | 0.933 | -0.196 | -0.163 | 0.215 (inactive) | 1.61 | 1.07 | 1.07 | 1.38 | 0.856 | 1.7 | 1.31 | -2.01 | 1.06 | 0.0481 | -0.708 | 0.0324 | 0.13 | -0.338 | 2.24 | 1.67 |
| COc1ccc(O[C@@H]2[C@H](O)CO[C@H]2C=CC#Cc2ccccc2)cc1 | 1.32 | -0.477 | -0.716 | 0.167 (inactive) | 0.199 | -0.207 | -0.352 | 0.103 | 0.438 | 0.539 | -0.289 | -0.0351 | 0.347 | -0.414 | -0.789 | -0.1 | -0.138 | -0.234 | 0.17 | -0.891 |
| COc1ccc(-c2ccc3c(n2)CCCN3CC(O)CN2CCCc3nc(C)c(C)cc32)cc1 (stereo not given) | 0.879 | 0.323 | 0.386 | -0.155 (inactive) | 0.817 | 0.871 | 0.691 | 0.995 | 1.39 | 1.6 | 1.02 | -0.578 | 0.728 | 0.0025 | -0.636 | 0.459 | 0.699 | 0.667 | 0.833 | 2.05 |
